The text below walks through data of PubChem BioAssay AID485338 (The Scripps Research Institute Molecular Screening Center, 2010).

Potency and affinity values are given separately. Activity calls are given as the source filed them.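 How the source made its calls: active means mean inhibition of cell viability at 10 µM of at least 40% (some results past the limit were not filed as active); inactive means the rest.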

A short description of the test: DLD-1 cell viability reduction – luminescence, round 1, cytotoxicity control for KLF5 inhibitor project, late-stage follow-up (AID 485338).

As to `Cc1ccc2nc(NC(=O)CCCc3nc4ccccc4s3)sc2c1`, the outcome was inactive.
The result for `CCOC(=O)c1sc(NC(=O)c2ccc3ncsc3c2)nc1C` reads “inactive”.
The result for `COC(=O)c1ccc2nc(Nc3nc4ccc(F)cc4s3)sc2c1` reads “inactive”.
Take `CCCc1ccc(-c2ccc(/C=C/C(=O)O)cc2)nc1`: the result was inactive.
